VP16 counter – Gal4-VP16 reporter inhibition counter-screen | 310,000 compounds, 3.5% hits | Drosophila S2 Gal4-VP16 UAS-luciferase, luminescence, 20 h | Potency, µM (doses to about 53.6 µM), usual class: inhibitors;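 note: Gal4-VP16 expression switched on by copper sulfate through the metallothionein promoter; nearly all actives have a fitted effect of over 50% in size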
KB-V1 cytotox – kills drug-selected multidrug resistant KB-V1 cells | KB-V1 MDR cells viability, CellTiter-Glo, 72 h | Potency, µM (top dose mostly 46.1 µM), actives largely listed as cytotoxic | 400,000 compounds, 3.4% hits | AID 1347076; note: nearly all actives have a fitted effect of over 60% in size
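KB-V1 MDR subline cells in DMEM (phenol-red free, 10% FBS) exposed to compounds in qHTS concentration series for 72 h at 37 degrees C. Viability read by CellTiter-Glo luminescence; concentration-effect curves fitted after normalization and correction.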
KB-3-1 cytotox – KB-3-1 parental cell cytotoxicity; Potency, µM (top dose mostly 46.1 µM), hits mostly cytotoxic; 400,000 compounds, 1.4% hits; KB-3-1 viability, CellTiter-Glo ATP luminescence, 72 h; AID 1347075; note: nearly all actives have a fitted effect of over 60% in size
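Here the drug-naive KB-3-1 line serves as comparator for MDR sub-line selectivity; cells received compound titrations, 72 h at 37 °C, then CellTiter-Glo readout.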
MCF10A rereplic – DNA re-replication induction in MCF 10a cells; MCF 10A DNA re-replication, Hoechst nuclear intensity, 48 h; Potency, µM (series often up to 46.1 µM), most hits filed as activators; 350,000 compounds, 2.9% hits; AID 624296; note: nearly all actives have a fitted effect of over 50% in size
SW480 rereplic – DNA re-replication induction in SW480 cells. SW480 DNA re-replication, Hoechst DNA content imaging, 48 h. Potency, µM (highest dose often 46.1 µM), hits mostly activators. 340,000 compounds, 1.8% hits. AID 624297; note: nearly all actives have a fitted effect of over 55% in size
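Compounds, transferred as 23 nL by pin tool, were incubated with cells for 48 hr; DNA content per nucleus was then quantified by Hoechst staining and fluorescence plate imaging.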
RORgamma inh – blocks mouse ROR gamma transcriptional activity; AID 2551; P51450; 310,000 compounds, 5.4% hits; Drosophila S2 Gal4-RORgamma UAS-luciferase reporter, 20 h; Potency, µM (top dose mostly 53.6 µM), usual class: inhibitors; note: nearly all actives have a fitted effect of over 60% in size
Target sequence (P51450 whole entry, looked up, the tested form may be a part): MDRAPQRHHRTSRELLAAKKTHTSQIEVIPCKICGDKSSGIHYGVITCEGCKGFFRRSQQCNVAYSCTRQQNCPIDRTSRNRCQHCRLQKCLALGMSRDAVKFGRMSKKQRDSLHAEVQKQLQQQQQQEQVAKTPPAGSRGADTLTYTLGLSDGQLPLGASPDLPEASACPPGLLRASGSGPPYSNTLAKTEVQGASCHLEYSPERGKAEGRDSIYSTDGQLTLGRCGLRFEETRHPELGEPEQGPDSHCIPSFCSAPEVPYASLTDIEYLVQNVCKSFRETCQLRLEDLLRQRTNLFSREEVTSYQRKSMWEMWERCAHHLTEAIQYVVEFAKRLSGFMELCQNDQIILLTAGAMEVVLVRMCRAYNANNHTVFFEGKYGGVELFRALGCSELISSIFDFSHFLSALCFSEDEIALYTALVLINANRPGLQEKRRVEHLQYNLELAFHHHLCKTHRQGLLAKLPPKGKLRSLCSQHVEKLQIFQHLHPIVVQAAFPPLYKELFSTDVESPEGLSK
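Luminescence from a UAS-regulated Photinus luciferase reporter in stably transfected Drosophila Schneider cells is measured; decreased signal marks ROR gamma inhibition. Fusion expression is induced by 700 uM copper sulfate for 20 hr.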
A number is an active result; . = inactive; ? = inconclusive; / = no result shown; [ ] = remark or other dose. A selection: hits, their analogues and other compounds. The true share with any hit is near 10%. Calls come from the whole dose curve; as a rule, active = well fitted curve in the direction sought with a large enough effect; inconclusive = small, poorly fitted or top-dose-only effect, or another doubt; inactive = no such curve, though single readings can be large; an effect the other way counts as inactive or inconclusive.

SMILES | VP16 counter | KB-V1 cytotox | KB-3-1 cytotox | MCF10A rereplic | SW480 rereplic | RORgamma inh
CCn1nc(C)c2c(-c3ccccc3)cc(=O)n(C(C)C(=O)Nc3cccc(F)c3)c21 (centres undefined) | / | ? | . | / | / | /
N#CCC(=O)N/N=C/c1cn(Cc2ccc(Cl)cc2Cl)c2ccccc12 | . | . | . | 11.6µM | ? | .
CCC(C)N(NC(C)=O)c1nc(Cl)nc(NC(C)C)n1 (centres undefined) | ? | . | ? | . | . | 11µM
CCOC(=O)c1cnc2c(-c3ccccc3)cnn2c1N | 11µM | . | . | . | . | 1.6µM
OC1OC[C@H](O)[C@@H](O)[C@@H]1O (some centres undefined) | . | / | / | / | / | .
Cc1ccc(NC(=O)C2CC(=O)Nc3nc4ccccc4n32)c(C)c1 (centres undefined) | . | . | . | . | 18.4µM | .
CCOC(=O)c1c(-c2ccc(OC)cc2)csc1NC(=O)CSc1ncnc2sccc12 | . | . | . | 16µM | . | .[10 µM]
O=C(CSc1nc2ccc(Cl)cc2[nH]1)NCCc1ccc(Cl)cc1 | . | . | . | ? | . | .
CCn1ncc(C2C(C(=O)Nc3ccc(C)cn3)=C(C)NC3=C2C(=O)CCC3)c1C (centres undefined) | . | ? | . | . | . | .
Nc1nc2ncccn2c1-c1ccc(F)cc1 | / | . | . | / | / | /
CC(=O)OC1COC(n2ccc3ccccc32)C(OC(C)=O)C1OC(C)=O (centres undefined) | . | . | . | . | . | .
CCOC(=O)c1nc(C)nc(Sc2n[nH]c(-c3cc(C(F)(F)F)cc(C(F)(F)F)c3)n2)c1C | . | . | . | 16µM | . | .
O=C(NNC1=Nc2ccccc2SC1)c1ccc(Cl)cc1 | 5.6µM | ? | ? | ? | 18µM | 1.1µM
COC(=O)c1ccc(C2C(C(=O)c3cc4ccccc4o3)=C(O)C(=O)N2c2cc(C)on2)cc1 (centres undefined) | ? | . | . | 23µM | ? | .
O=C1CC2(CCCC2)CC(=O)N1CCCCNC[C@H]1COc2ccccc2O1 | . | / | / | / | / | .
O=C(Oc1ccc(F)cc1C(=O)/C=C/c1cccs1)c1cccc([N+](=O)[O-])c1 | . | . | . | ? | 13µM | ?
CC(C)C(=O)Nc1ncc(C(F)(F)F)cc1Cl | . | ? | . | . | . | .
COc1cc(NC(=O)C2Cc3ccccc3N2C(=O)c2ccccc2)cc(OC)c1 (centres undefined) | / | . | . | / | / | /
O=C(CCc1ccccc1)NNC(=S)NCc1ccc(Cl)cc1 | ? | . | . | . | . | 1.12µM
Cc1ccc(-c2nc3sccn3c2Nc2ccccc2C)cc1 | / | . | . | / | / | /
O=C1C2CCCN2C(c2ccc(Cl)cc2)N1c1nccs1 (centres undefined) | . | . | . | . | . | 13µM
COC(=O)c1cc(C(=O)c2ccc(Cl)cc2Cl)cn1C | . | 13µM | ? | . | . | ?
CC1CCN(c2ccc(S(=O)(=O)NC3=NCCCCC3)cc2[N+](=O)[O-])CC1 | . | 21µM | ? | . | . | .
Cc1cc2c(cc1S(=O)(=O)CCC(=O)N1CCN(c3ccccc3)CC1)OCC(=O)N2 | / | . | . | / | / | /
Brc1ccc2c(ccc[n+]2CCc2ccccc2)c1 | / | . | ? | / | / | /
SMILES | VP16 counter | KB-V1 cytotox | KB-3-1 cytotox | MCF10A rereplic | SW480 rereplic | RORgamma inh
COc1ccc(C(=O)/C=C/c2ccccc2)cc1 | . | / | / | / | / | ?
CCSc1nsc(NC(=O)Nc2cccc(F)c2)n1 | ? | ? | ? | 16.4µM | ? | ?
Cc1ccc(C(=O)O/N=C(\N)c2ccccn2)cc1 | 12.6µM | . | . | . | . | 8.91µM
Cc1c2cnn(-c3ccccc3)c(=O)c2c(C)n1CCCC(=O)Nc1ccc(F)cc1F | / | . | . | / | / | /
CCC(C)C(N)C(=O)O (centres undefined) | . | / | / | . | . | .
CCOC(=O)c1cnc2c(-c3ccccc3)c(C)nn2c1N | . | . | . | . | . | .
CCOCCCn1c(SCC(=O)Nc2ccccc2Cl)nc2c(oc3ccccc32)c1=O | / | . | . | / | / | /
Cc1conc1NC(c1cccs1)c1ccc2cccnc2c1O (centres undefined) | 5.62µM | / | / | / | / | 2.51µM
CN(C)S(=O)(=O)Oc1cccc(C(=O)Nc2ccccc2Cl)c1 | . | . | . | . | . | .
CCCCN(CC(=O)NCc1ccc(Cl)cc1)S(=O)(=O)c1ccc2c(c1)OCCO2 | . | 12µM | . | ? | . | .
COc1ccc(N2CCc3c(C)nc4c(OC)cc(OC)cc4c32)cc1 | . | ? | . | ? | . | .
CC(C)Cn1c(=S)[nH]c2cc(Cl)ccc21 | ? | . | . | ? | . | 1.58µM
O=C(Nc1ccc2oc(-c3ccncc3)nc2c1)c1ccc2c(c1)OCCO2 | ? | . | . | ? | ? | ?
O=C(CCCOc1ccccc1)NCCc1nc2ccccc2[nH]1 | . | . | . | . | . | .
CN1CC[C@@]2(CCCN(C(=O)c3cccn3C)C2)C1 | . | / | / | / | / | .
COCc1cc(C)n(CC(=O)NCc2ccccc2)c(=O)c1C#N | . | ? | . | . | 18.4µM | .
Cc1ccc(S(=O)(=O)N2CCCC(C(=O)NCCC3=CCCCC3)C2)cc1 (centres undefined) | . | . | . | . | . | .
CCCN1CCN(c2ncnc3sc(C(=O)Nc4ccc(N(CC)CC)cc4C)c(C)c23)CC1 | / | . | . | / | / | /
Cc1cccnc1NC(=S)NC(=O)/C=C/c1ccccc1 | 6.3µM | . | . | . | . | 4.5µM
C[C@@H]1CN([C@H](C)CO)C(=O)CCCn2cc(nn2)CO[C@H]1CN(C)C(=O)C1CC1 | / | . | . | / | / | /
O=C(NCC1CCCO1)c1c(O)c2ccccc2[nH]c1=O (centres undefined) | . | ? | . | . | . | .[10 µM]
COc1ccc(/C=N/Nc2nc(=O)[nH]nc2C)cc1[N+](=O)[O-] | . | . | . | . | . | .
O=C(CSc1nnc(SCc2ccccc2Cl)s1)N/N=C/c1c[nH]c2ccccc12 | . | ? | . | ? | / | ?
COc1ccc(-c2cc3c(=O)n(CC(=O)Nc4ccc(Cl)cc4)ncn3n2)cc1 | . | ? | . | . | . | .
O=C(Cc1ccccc1[N+](=O)[O-])OCc1cccc([N+](=O)[O-])c1 | . | / | / | / | / | .
SMILES | VP16 counter | KB-V1 cytotox | KB-3-1 cytotox | MCF10A rereplic | SW480 rereplic | RORgamma inh
O=C(Cc1ccccc1)NNC(=S)NC(=O)c1cccs1 | . | . | ? | . | ? | ?
CCOc1ccccc1CNC(=O)C(CC)n1nc(C)c2c(C)n(-c3ccccc3)nc2c1=O (centres undefined) | / | ? | . | / | / | /
Cc1cc(F)ccc1C(O)c1ncc(-c2cccc3ccccc23)[nH]1 (centres undefined) | / | . | . | / | / | /
N#C/C(=C\c1ccc(OC(F)F)cc1)C(=O)N1CCCCC1 | . | . | . | 13µM | . | .
CN(C)c1ccc(-c2nc(NC3CCNCC3)c3ccccc3n2)cc1 | . | / | / | / | / | ?
CC(=O)CSc1ncnc2sc3c(c12)CCC(C)C3 (centres undefined) | ? | . | ? | . | . | 3.16µM
CCc1nnc(NC(=O)c2cc(Cl)ccn2)s1 | 7.1µM | . | ? | . | ? | 4.5µM
COc1cc(C=NNc2ccccc2)ccc1OC(=O)c1ccccc1 | / | . | . | / | / | /

Bioassay records as filed in PubChem BioAssay.
